Reference: the supplement of paper PMC6555819

Columns and labels:
Assay in all cases: PBM binding z-score (relative to random genomic background probes); higher = stronger binding; sequences stand for … in GC…GCGATTGACAGCGTAGAATGAAGG
[1] = system: FXR:RXRa (NR concentration 270 nM, RXRa partner concentration 90 nM)
Outline: (§1)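 Each nuclear receptor dimer, without ligand, was incubated for 1 h on custom Agilent 4×180K protein-binding microarrays. Binding was detected with antibodies against each partner (one per run), and scanned fluorescence was regression-normalized. The binding z-scores are referenced to random human genomic background probes.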

[2] = system: LXRa:RXRa (NR concentration 270 nM, RXRa partner concentration 90 nM)
Outline: as §1

[3] = system: LXRa homodimer (NR concentration 270 nM)
Outline: as §1

[4] = system: LXRb:RXRa (NR concentration 270 nM, RXRa partner concentration 90 nM)
Outline: as §1

[5] = system: LXRb homodimer (NR concentration 270 nM)
Outline: as §1

[6] = system: PPARa:RXRa (NR concentration 270 nM, RXRa partner concentration 90 nM)
Outline: as §1

[7] = system: PPARg:RXRa (NR concentration 180 nM, RXRa partner concentration 90 nM)
Outline: as §1

[8] = system: PPARg:RXRa 270nM:90nM, anti-RXR (NR concentration 270 nM, RXRa partner concentration 90 nM)
Outline: as §1

[9] = system: PPARg:RXRa 30nM:10nM, anti-RXR (NR concentration 30 nM, RXRa partner concentration 10 nM)
Outline: as §1

[10] = system: PPARg:RXRa 90nM:30nM, anti-RXR (NR concentration 90 nM, RXRa partner concentration 30 nM)
Outline: as §1

[11] = system: PPARg:RXRa DBDmut IVT, anti-RXR (DBD mutation: RXRa K156A/R161A, NR concentration 270 nM, RXRa partner concentration 90 nM)
Outline: as §1

[12] = system: PPARg:RXRa IVT, anti-PPARg (NR concentration 270 nM, RXRa partner concentration 90 nM)
Outline: as §1

[13] = system: PPARg DBDmut:RXRa IVT, anti-PPARg (DBD mutation: PPARg1 K132A/R137A, NR concentration 270 nM, RXRa partner concentration 90 nM)
Outline: as §1

[14] = system: PPARg DBDmut IVT, anti-PPARg (DBD mutation: PPARg1 K132A/R137A, NR concentration 270 nM)
Outline: as §1

[15] = system: PPARg homodimer (NR concentration 180 nM)
Outline: as §1

[16] = system: PXR:RXRa (NR concentration 270 nM, RXRa partner concentration 90 nM)
Outline: as §1

[17] = system: PXR homodimer (NR concentration 270 nM)
Outline: as §1

[18] = system: RARa:RXR (NR concentration 270 nM, RXRa partner concentration 90 nM)
Outline: as §1

[19] = system: RARa homodimer (NR concentration 270 nM)
Outline: as §1

[20] = system: RARb:RXRa (NR concentration 270 nM, RXRa partner concentration 90 nM)
Outline: as §1

Sequence	PBM binding z-score [1]	PBM binding z-score [2]	PBM binding z-score [3]	PBM binding z-score [4]	PBM binding z-score [5]	PBM binding z-score [6]	PBM binding z-score [7]	PBM binding z-score [8]	PBM binding z-score [9]	PBM binding z-score [10]	PBM binding z-score [11]	PBM binding z-score [12]	PBM binding z-score [13]	PBM binding z-score [14]	PBM binding z-score [15]	PBM binding z-score [16]	PBM binding z-score [17]	PBM binding z-score [18]	PBM binding z-score [19]	PBM binding z-score [20]
CCACGGAGGACAACAGGAGGTCAGAGCTGCCAGA	1.09	2.38	2.44	1.7	-0.198	2.21	0.672	0.164	-0.705	-0.441	-0.448	0.453	-0.512	-0.952	1.79	2.21	0.52	2.53	1.2	2.99
CAAACTAGGTCAACGGAAGGTCAAAGTCCGCATG	6.1	5.99	5.99	5.09	1.55	5.74	9.03	7.24	5.66	7.49	8.48	8.61	4.8	2.05	7.1	5.74	2.3	7.48	2.65	5.04
ACAGACAGGTGAGTGACGGTAACTCAGCTGGACG	-0.187	-0.0958	-0.572	-0.393	-0.746	-0.129	0.633	0.0382	-0.358	-0.388	0.522	0.563	0.246	0.557	-0.526	-0.527	-0.705	-0.525	-0.487	0.377
AGTACGAGGGCAATGAGTTGATAGCACGGGTGGC	0.396	0.352	-0.477	0.0796	-0.401	0.795	1.08	0.242	-0.0294	0.117	1.59	1.15	0.233	0.248	0.203	1.32	5.08	0.221	0.00797	2.08
ATCGAAAGGTCGAAGGTGAATATACCCACCCGAA	5.04	4.06	0.547	3.42	0.763	5.24	5.61	5.45	2.92	4.71	0.205	2.75	0.488	1.25	2.07	3.5	0.328	5.15	0.699	4.04
CGAACGAGGGCATGAGTAGATAGCAAATGCCGAT	0.0959	0.081	-0.748	-0.189	-1.08	0.99	1.4	0.988	0.168	0.198	2.5	2.07	-0.283	0.0377	0.101	0.0706	-0.112	0.0192	-0.164	1.85
CAAACTAGGCCACAGAGGTCAAAGTCCGTGCGTA	5.06	5.36	5.33	5.13	0.98	5.87	7.19	6.39	4.5	5.82	7.36	7.37	2.08	0.00435	3.3	5.81	4.73	6.18	0.998	4.29
CCAGACAGGTGAGAGGGTAACTCAGCCTCGATTA	0.0104	0.0679	-0.0244	0.043	-0.609	1.65	1.99	2.94	0.655	2.18	0.762	1.58	-0.651	-0.852	0.818	-0.0811	-0.117	0.443	0.0595	0.951
ACTTACGGGTCAACGAGGTAATAGCACGCGTATA	6.86	4.42	0.29	3.61	0.727	5.72	5.56	5.53	2.48	4.37	3.55	4.22	1.27	1.43	2.86	3.81	0.484	4.62	0.585	4.15
CCTACTGGGCCATCATGTCATTGATATCAACGTT	-0.0902	-0.142	-0.139	0.0528	-0.132	0.932	1.49	2.01	0.718	1.35	4.06	4.28	0.246	0.754	0.785	-0.129	0.119	0.097	-0.0554	0.332
CCAGACAGGTGAAAGGTAACTGAGTCTGGTACGC	0.744	0.866	-0.565	0.528	-0.541	3.52	6.16	6.38	4.81	5.99	2.15	3.28	-0.148	-0.636	1.11	0.918	-0.224	1.83	0.0845	1.28
AGTCAAAGTTCAATAGGTAACGTAAGATTCAGCT	5.27	5.09	3.45	3.08	1.59	4.37	5.82	5.74	2.88	4.97	1.07	3.4	1.2	1.2	2.73	4.19	3.15	3.34	1.83	4.8
CCTTACGGGTCACTAACAGGTTATAGCATTTGGA	4.73	4.24	0.54	3.4	0.319	4.89	3.61	3.78	1.37	2.83	2.88	3.68	1.26	0.395	2.62	3.28	0.184	4.08	1.72	3.92
ACTCAAAGTTCACTAGGTAACGTAAGATTCAGCT	5.32	5.16	3.54	3.55	1.83	4.73	5.15	5.21	2.16	4.22	3.09	4.19	1.81	1.14	3.86	4.2	3.09	3.17	3.01	4.95
CCTGACAGGTGAGAAGGTAACTCAGCCTCGATTA	-0.00915	0.102	-0.219	-0.0265	-0.779	0.763	0.404	0.701	-0.205	0.257	1.12	0.913	-0.717	-0.671	0.832	-0.216	-0.0629	0.621	-0.07	0.751
TGAATGAGGTTATAAGAACAGGGAACGTTGCAAA	1.63	1.18	-0.262	1.03	0.118	2.32	1.33	1.6	0.909	1.08	0.968	1.75	0.842	0.453	0.709	0.563	-0.0582	1.32	-0.0801	1.11
CAAACTAGGTCACGAAGGGTCAAAGTCGAATGAC	7.24	7.09	4.6	6.6	1.09	6.41	10.1	7.95	7.11	8.2	8.44	9.09	5.43	4.14	6.07	6.48	1	7.14	2.56	5.29
TAGCCTAGGTCATTGAGCCAGTATAGTACGCATC	4.4	3.31	0.78	2.32	0.252	3.48	1.95	1.97	0.417	1.11	1.41	2.41	0.454	0.0795	0.0834	1.53	-0.111	2.18	-0.419	3.6
TCTCGGAGGACACGAAGATCAGAGCTTTCCAGAG	0.203	-0.201	-0.688	-0.685	-1.08	0.0727	0.181	0.96	2.25	1.67	1.06	-0.251	-1.11	-0.408	-0.646	-0.151	-0.592	0.08	-0.514	1.21
TCTAGTTGCTCAAAGGTCACACACTCGAAATGCG	5.09	5.26	3.7	5.39	1.49	5.88	6.32	6.78	6.1	6.91	2.7	3.98	1.38	1.19	3.79	5.31	1.24	5.48	2.63	4.94
AGTCAAAGTTCATCTCGGTAACGTAAGATATGCT	6.81	6.1	5.38	3.79	1.92	4.76	6.02	6.19	3.18	5.22	0.386	2.85	1.54	1.05	2.38	4.97	4.44	3.65	1.33	5.06
AATACAGGGTCATCGTAGGCTAGAGTACGCACAG	7.1	6.2	2.25	4.59	1.4	6	6.55	5.9	2.52	4.76	3.07	3.89	1.38	0.798	1.99	4.52	0.956	4.85	1.03	4.33
ATCGAAAGGTCGAATGTGAGTATACCCACCCGAA	4.89	4.01	0.69	3.19	1.37	4.5	2.9	3.02	1.25	1.97	0.065	1.47	1.15	0.649	1.56	2.5	0.558	2.9	0.346	3.72
CCTACTGGGGCAAGGTTACCATAACGCACAGCCA	0.343	0.654	-0.167	0.621	-0.484	2.59	4.74	4.44	2.15	4.29	4.78	5.52	2.27	0.765	2.66	0.3	-0.0906	0.631	0.512	1.7
GCGACTGGGCCAAAGCAGGTTACCATAAGGTTGG	-0.0779	-0.533	-0.738	-0.554	-1.58	0.468	0.648	0.456	-0.481	0.0774	2.12	1.67	-1.03	-0.738	-0.482	-0.203	-0.655	0.347	-0.649	-0.0107
TTTCCAAGGTGAAGGTCGTTGATCCCTCTGTAGA	2.77	2.31	0.296	1.8	-0.21	2.81	2.68	3.7	1.88	3.35	1.63	3.3	-0.24	0.793	1.03	1.68	0.247	2.21	-0.347	2.29
TGTCAAAGTTCAAAGGTACCGTAAGTATCCACAC	6.69	6.28	4.68	4.31	1.83	5.79	7.97	7.18	4.9	6.89	0.615	4.3	1.2	0.655	1.97	5.17	3.76	4.94	0.937	4.89
TCTAGTTGGTCAAAGGTCACAGACTCGAAATGCG	6.15	6.04	3.48	5.55	1.44	6.87	11.5	10	10.8	11.2	3.8	6.51	1.4	1.43	5.86	6.19	1.54	7.67	3.5	5.12
